# LAP4-GFP MLPCN – yeast TOR pathway LAP4-GFP modulation | GFP response vs DMSO, % at 10 µM | 0.34% of 320,000 active | AID 2023 | S. cerevisiae LAP4-GFP multiplex, flow cytometry GFP, 3 h; median GFP as percent of DMSO wells;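 active = GFP response vs DMSO above a set limit, about the screen mean plus 3 SD, cut at about 150% in these data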
# RPL19A-GFP yeast – modulators of TOR pathway RPL19A-GFP in S. cerevisiae | S. cerevisiae RPL19A-GFP strain, flow cytometry, 3 h; active compounds read low | percent response vs DMSO, % at 10 µM | 0.3% of 330,000 active | AID 2025;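 active = percent response vs DMSO below 50%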;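 also: median channel GFP fluorescence of the barcoded RPL19A-GFP strain; ratio of sample median GFP to plate DMSO average so 100% = DMSO; lower means less RPL19A-GFP as with rapamycin TOR inhibition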
# AGP1-GFP MLPCN – modulators of TOR pathway AGP1-GFP in S. cerevisiae. S. cerevisiae AGP1-GFP multiplex flow cytometry, 3 h; GFP as percent of DMSO wells. GFP response vs DMSO, % at 10 µM. 0.02% of 320,000 active. AID 2066;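 active = GFP response relative to DMSO above a set limit, near screen average plus 3 SD, cut at about 150% in these data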;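 also: median GFP channel fluorescence of the gated AGP1 strain per well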
# MEP2 TOR yeast – alters MEP2-GFP fluorescence in TOR pathway yeast screen; S. cerevisiae MEP2-GFP strain, flow cytometry GFP, 3 h; 100% = DMSO control level; GFP response vs DMSO, % at 10 µM; 0.51% of 330,000 active; AID 2016;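 active = GFP response versus DMSO above a set limit, roughly screen mean plus 3 SD, cut at about 180% in these data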;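 also: median GFP fluorescence of the barcode-gated MEP2-GFP cells per well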
# CIT2 TOR yeast – yeast TOR pathway CIT2-GFP modulation; S. cerevisiae CIT2-GFP strain, flow cytometry, 3 h; 100 means same as DMSO wells; GFP response vs DMSO, % at 10 µM; 0.065% of 320,000 active; AID 2029;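 active = GFP response relative to DMSO above a set limit, near the screen mean plus 3 SD, cut at about 150% in these data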;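 also: ratio of well median GFP fluorescence to mean of DMSO wells on the plate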
# LAP4 cherry2 – reconfirmed LAP4-GFP TOR pathway modulator in yeast. shares compounds with LAP4-GFP MLPCN. S. cerevisiae LAP4-GFP strain, flow cytometry GFP, 3 h. GFP response vs DMSO, % at 10 µM. 20% of 590 active;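 active = GFP signal as percent of the solvent control above about 150%, meaning raised reporter expression, limit read from the data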;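 also: ratio of well median GFP fluorescence to plate DMSO mean so 100% = DMSO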
# MEP2 cherry2 – second confirmation of modulators of TOR reporter MEP2-GFP in yeast; AID 2622; S. cerevisiae MEP2-GFP strain, flow cytometry GFP, 3 h; GFP response vs DMSO, % at 10 µM; 10% of 590 active; shares compounds with LAP4-GFP MLPCN;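 active = GFP signal above 150% of the solvent control wells, that is a rise of more than half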;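 also: median channel GFP fluorescence of all gated yeast cells per well; ratio of median GFP to plate DMSO average so 100% = DMSO level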
# RPL19A GFP CP2 – second confirmation of modulators of TOR reporter RPL19A-GFP in yeast; shares compounds with LAP4-GFP MLPCN; S. cerevisiae RPL19A-GFP strain, flow cytometry GFP, 3 h; active compounds read low; 100% means same as DMSO wells; GFP response vs DMSO, % at 10 µM; 3% of 590 active; AID 2623;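 active = under 65% GFP response relative to DMSO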;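 also: median GFP channel fluorescence per well over the all cells gate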
# CIT2-GFP pick2 – reconfirmed modulator of CIT2-GFP TOR reporter in yeast | 8% of 590 active | AID 2624 | GFP response vs DMSO, % at 10 µM | S. cerevisiae CIT2-GFP strain, flow cytometry GFP, 3 h; DMSO control wells read 100% | shares compounds with LAP4-GFP MLPCN;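 active = GFP response vs DMSO above about 150%, limit read from the data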;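 also: median green fluorescence per well over all gated yeast cells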
# AGP1-GFP pick2 – yeast AGP1-GFP TOR reporter modulation, second cherry pick; AID 2643; percent response vs DMSO, % at 10 µM; 590 tested, under 10 active; S. cerevisiae AGP1-GFP strain, flow cytometry GFP, 3 h; shares compounds with LAP4-GFP MLPCN;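 active = over 150 percent of DMSO response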;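 also: median GFP channel fluorescence over all cells without mother daughter split; sample median GFP divided by mean DMSO control so 100% equals DMSO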
# s288c autofluor – counter-screen for compound autofluorescence in yeast s288c cells | 610 tested, under 10 active | fluorescence change (kMESF span) at 33 µM | S. cerevisiae s288c, 520 nm autofluorescence, flow cytometry, 3 h; active compounds read high; zero means same as solvent-only cells | shares compounds with LAP4-GFP MLPCN;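 active = fluorescence span over the dose series, or activity score, above about 33, limit read from the data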
# s288c autofl DR – yeast s288c autofluorescence artifact in dose response. shares compounds with LAP4-GFP MLPCN. S. cerevisiae s288c parental, compound autofluorescence, flow cytometry, 3 h. fluorescence change (span) at 33 µM. 110 tested, under 10 active. AID 488829;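 active = fluorescence change span, or the activity score built from it, above 25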
# TORC1 bypass – compounds blocking wildtype yeast growth but not TORC1 bypass cells. shares compounds with LAP4-GFP MLPCN. S. cerevisiae BY4741 spot growth rating, 48-72 h; active compounds read low. growth rating (0-3) at 30 µM. 120 tested, under 10 active. AID 504456;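 active = growth rating at most 1 for wild type yeast while the TORC1 bypass strain still grows fully, rated 3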
# Active calls of the source: *; · = no result shown. Shown are actives, neighbours in structure and some others; about 0.89% of the full set was active somewhere.
SMILES,LAP4-GFP MLPCN,RPL19A-GFP yeast,AGP1-GFP MLPCN,MEP2 TOR yeast,CIT2 TOR yeast,s288c autofluor,others
CCC1=Nc2cc(C(=O)NCc3ccco3)ccc2Sc2ccc(Cl)cc21,100,103,108,111,106,·,
O=[N+]([O-])c1ccc(O)c2ncccc12,313*,97,106,105,82,1.3,LAP4 cherry2=275*;MEP2 cherry2=159*;RPL19A GFP CP2=100;CIT2-GFP pick2=120;AGP1-GFP pick2=129;s288c autofl DR=0.73;TORC1 bypass=3
Nc1c(C(=O)NC2CC2)sc2nc3c(c(-c4ccco4)c12)CC/C3=C/c1ccco1,195*,71,38,261*,86,·,LAP4 cherry2=141;MEP2 cherry2=113;RPL19A GFP CP2=106;CIT2-GFP pick2=119;AGP1-GFP pick2=101
O=[N+]([O-])c1cc(Cl)c2cccnc2c1O,202*,101,127,120,102,0.31,s288c autofl DR=0.57;TORC1 bypass=3
Cc1ccccc1N1C(=O)C(Cl)=C(N2CCN(c3ccccc3)CC2)C1=O,105,100,·,100,94,0.1,
CC(=O)Oc1ccc(N2C(=O)C3C4C=CC(O4)C3C2=O)cc1 (stereo not given),118,98,100,98,100,0.1,
Nc1nc(NC2CCCCC2)nc(Nc2cccc(F)c2)c1[N+](=O)[O-],·,·,·,·,·,·,s288c autofl DR=0.11;TORC1 bypass=3
CC(C)(C)C(=O)C(Cl)C(=O)Nc1ccccc1 (stereo not given),285*,69,116,105,119,1.6,s288c autofl DR=0.1;TORC1 bypass=3
Cc1cc(C(=O)Nc2nc(-c3ccccn3)cs2)ccc1[N+](=O)[O-],160*,101,98,100,98,1.3,s288c autofl DR=0.08;TORC1 bypass=3
Cc1onc(-c2ccccc2Cl)c1C(=O)Nc1cccc2nsnc12,106,110,103,103,95,·,
COc1ccccc1C(=O)NNC(=S)NC(=O)c1cccs1,186*,125,126,108,122,0.2,
CCC(=O)OC1(C)C(=O)C=C2C=C(CCCC(=O)OC)OC=C2C1=O (stereo not given),88,94,90,87,88,·,
Cc1cccn2c(=O)c3cc(C#N)c(=N)n(CCCN4CCOCC4)c3nc12,78,63,74,115,78,·,LAP4 cherry2=99;MEP2 cherry2=103;RPL19A GFP CP2=99;CIT2-GFP pick2=97;AGP1-GFP pick2=98
Cc1ccc(C(=O)NCCC(=O)N2CCC3(CC2)NCCc2[nH]cnc23)cc1,99,94,97,100,99,·,
COc1cccc(Nc2nc(N)c([N+](=O)[O-])c(Nc3cccc(F)c3)n2)c1,·,·,·,·,·,·,s288c autofl DR=0.16;TORC1 bypass=3
O=C1N(c2ccccc2C(F)(F)F)O[C@]1(c1ccccc1)C1CCCCC1,85,95,71,89,99,-0.1,LAP4 cherry2=107;MEP2 cherry2=102;RPL19A GFP CP2=105;CIT2-GFP pick2=115;AGP1-GFP pick2=107
CCCCN(C(=O)CSCC(=O)Nc1ccc(C)cc1)c1c(N)n(Cc2ccccc2)c(=O)[nH]c1=O,103,92,100,99,95,·,
O=[N+]([O-])c1cc(CN2CCN(c3ccccc3)CC2)c(O)c2ncccc12,153*,77,75,99,·,1.1,

# Compound activity as filed in PubChem.
